Screens deposited in PubChem by National Center for Advancing Translational Sciences (NCATS).
Hits are enriched below; roughly 11% of the tested compounds scored in any of these assays.
L3MBTL1 inh = qHTS Assay for the Inhibitors of L3MBTL1 | Lethal(3)malignant brain tumor-like protein 1 (Homo sapiens), Q9Y468 | AlphaScreen L3MBTL1–H3K9me1 peptide binding | Potency, µM (top dose mostly 57.1 µM), for inactives: top-dose activity, negative = inhibition, actives largely listed as inhibitors | actives 0.66% (n = 230,000) | AID 485360, 2010; note: % is set by controls: 0 for no effect and ±100 for the full control effect; nearly all actives have a fitted effect of over 60% in size
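AlphaScreen proximity signal between nickel-chelate acceptor and streptavidin donor beads (final 10 ug/mL) reports binding of 50 nM L3MBTL1 to 75 nM biotin-H3 K9me1 peptide; complex incubated with compounds 30 min at room temperature; cefsulodin titration as control.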
JMJD2A Tudor = qHTS Assay for Inhibitors of JMJD2A-Tudor Domain | Potency, µM (doses to about 114 µM), inactives show top-dose activity change, negative = inhibition, most hits filed as inhibitors | Lysine-specific demethylase 4A (Homo sapiens), O75164 | AlphaScreen JMJD2A-Tudor / H3K4me3 peptide binding | actives 4.4% (n = 390,000); note: % is set by controls: 0 for no effect and ±100 for the full control effect; nearly all actives have a fitted effect of over 50% in size
HP1b chromo inh = HTS for Inhibitors of HP1-beta Chromodomain Interactions with Methylated Histone Tails; Chromobox protein homolog 1 (Homo sapiens), P83916; AlphaScreen HP1-beta / biotin-H3K9me3 peptide binding; Potency, µM (top dose mostly 114 µM), for inactives: at the highest dose activity change, negative = inhibition, usual class: inhibitors; actives 0.56% (n = 390,000); AID 540317, 2011; note: nearly all actives have a fitted effect of over 70% in size
Target sequence (P83916 whole entry, looked up): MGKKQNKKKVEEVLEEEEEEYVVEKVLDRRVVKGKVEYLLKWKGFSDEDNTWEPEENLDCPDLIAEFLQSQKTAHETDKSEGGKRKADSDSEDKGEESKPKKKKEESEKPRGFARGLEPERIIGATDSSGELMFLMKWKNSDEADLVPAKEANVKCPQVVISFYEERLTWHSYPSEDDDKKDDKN
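HP1-beta protein (50 nM final) preincubated 30 min at room temperature with biotinylated H3(1-18)K9me3 peptide (50 nM) in PBS pH 7.4, 0.01% Tween-20, then compound added for 30 min. AlphaScreen streptavidin donor/nickel chelate acceptor beads (10 ug/mL final), 30 min dark, luminescence read.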
G9a inh = qHTS Assay for Inhibitors of Histone Lysine Methyltransferase G9a. G9a H3K9 monomethylation, AlphaScreen, 2 h. actives 8.8% (n = 350,000). AID 504332, 2011. Potency, µM (titrated, usually from 102 µM), without a hit: top-dose activity, negative = inhibition, most hits filed as inhibitors; note: % is set by controls: 0 for no effect and ±100 for the full control effect; nearly all actives have a fitted effect of over 75% in size
Target sequence (Q96KQ7 913-1193 limits assumed): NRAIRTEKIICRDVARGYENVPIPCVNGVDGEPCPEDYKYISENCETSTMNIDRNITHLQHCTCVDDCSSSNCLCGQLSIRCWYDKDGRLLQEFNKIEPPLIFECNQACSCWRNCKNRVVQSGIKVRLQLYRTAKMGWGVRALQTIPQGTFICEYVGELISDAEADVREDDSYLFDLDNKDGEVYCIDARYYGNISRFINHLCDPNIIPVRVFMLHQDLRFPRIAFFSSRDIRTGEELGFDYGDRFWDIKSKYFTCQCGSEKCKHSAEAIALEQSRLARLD
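Methyltransferase reactions run at room temperature for 2 h (20 nM enzyme, 500 nM biotin-H3K9 peptide, 20 uM SAM) after a 15 min compound preincubation; product detected by AlphaScreen beads and anti-H3K9me1 antibody.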
BAZ2B block = qHTS Assay for Inhibitors of BAZ2B; AID 504333, 2011; AlphaScreen BAZ2B-H3K14Ac peptide displacement; Potency, µM (titrated, usually from 114 µM), inactives show top-dose activity change, negative = inhibition, hits mostly inhibitors; Bromodomain adjacent to zinc finger domain protein 2B (Homo sapiens), Q9UIF8; actives 4.4% (n = 360,000); note: % is set by controls: 0 for no effect and ±100 for the full control effect; nearly all actives have a fitted effect of over 60% in size
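Complex of BAZ2B and biotin-H3K14Ac (50 nM apiece) forms over 30 min at RT, then faces library compounds up to 110 uM for another 30 min; AlphaScreen beads added, 20 min dark incubation, luminescence read.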
* hit, by the source's call; [ ] = another dose, or the depositor's remark. Calls come from the whole dose curve; as a rule, active = well fitted inhibition curve with a large enough effect; inconclusive = small, poorly fitted or top-dose-only effect; inactive = no such curve, though single readings can be large or run the other way. Potency is the fitted concentration of half-maximal effect.

`COc1ccc(CNC(=O)CSc2ncn[nH]2)cc1` gave JMJD2A Tudor -21.6%, HP1b chromo inh 37.9%, G9a inh 2.82µM* and BAZ2B block -3.6%.
N#CC(C#N)=NNc1ccc(S(=O)(=O)N2CCCCC2)cc1 was read as L3MBTL1 inh -21.7%, JMJD2A Tudor 39.8µM*, HP1b chromo inh -35.3%, G9a inh 10µM* and BAZ2B block inconclusive.
Clc1ccc(N2CCN(/N=C/c3ccncc3)CC2)cc1 was read as L3MBTL1 inh -6.7%, JMJD2A Tudor -18.2%, HP1b chromo inh 9.8%, G9a inh -28.6% and BAZ2B block -19.1%.
For CCN(CC)CCC=C(c1cccs1)c1cccs1 the results were JMJD2A Tudor 0.891µM* and HP1b chromo inh inconclusive.
`CCc1ccc(S(=O)(=O)c2nnn3c2nc(NCCc2ccccc2)c2sccc23)cc1` gave JMJD2A Tudor -15.0%, HP1b chromo inh 6.7%, G9a inh 7.9%[59 µM] and BAZ2B block -16.9%.
Screening Cc1ccc(Cn2c(CNS(=O)(=O)c3ccc(Cl)s3)nc3cccnc32)cc1 returned JMJD2A Tudor -2.9%, HP1b chromo inh 26.4%[57 µM], G9a inh 30.6%[59 µM] and BAZ2B block -2.0%.
CC1=NN(c2cccc(F)c2)C(=O)/C1=C/c1ccc(N(C)C)cc1 was read as L3MBTL1 inh -1.4%, JMJD2A Tudor -17.3%, HP1b chromo inh -2.4%, G9a inh -15.9% and BAZ2B block -26.1%.
Screening S=C(NN=Cc1ccccn1)N(Cc1ccccn1)Cc1ccccn1 returned JMJD2A Tudor 20µM* and HP1b chromo inh inconclusive.
`O=C(Nc1ccc(F)cc1)C1CCCN(C2=NS(=O)(=O)c3ccccc32)C1` (configuration not stated) gave L3MBTL1 inh -1.3%, JMJD2A Tudor -14.9%, HP1b chromo inh 40.0%, G9a inh inconclusive and BAZ2B block -5.0%.
CC1CCCCC1NC(=O)COC(=O)c1c2c(nc3ccccc13)/C(=C/c1ccco1)CC2 (configuration not stated) was read as L3MBTL1 inh inconclusive, JMJD2A Tudor 44.7µM*, HP1b chromo inh -35.3%, G9a inh inconclusive and BAZ2B block 44.7µM*.
`CC1CCc2sc(C(=O)Nc3ccc(N4CCOCC4)cc3)cc2C1` (configuration not stated) gave L3MBTL1 inh -2.1%, JMJD2A Tudor inconclusive, HP1b chromo inh inconclusive, G9a inh 31.6µM* and BAZ2B block inconclusive.
Screening CCc1ccc(C2C(C#N)=C(N)Oc3cc(N)ccc32)cc1 (configuration not stated) returned L3MBTL1 inh 5.5%, JMJD2A Tudor -18.6%, HP1b chromo inh 43.6%, G9a inh inconclusive and BAZ2B block inconclusive.
`CCCOC(=O)C1=C(C)NC(=O)NC1c1cc2c(cc1Br)OCO2` (configuration not stated) gave L3MBTL1 inh 1.3%, JMJD2A Tudor -21.8%, HP1b chromo inh -8.5%, G9a inh 18.3% and BAZ2B block 5.5%.
For COc1ccc(F)cc1S(=O)(=O)NCC(c1ccco1)S(=O)(=O)c1cccs1 (configuration not stated) the results were JMJD2A Tudor -12.7%, HP1b chromo inh 0.3%, G9a inh 4.9%[59 µM] and BAZ2B block -15.1%.
For CC1CCCC2(C1)NC(=S)N(c1ccccc1)N2 (configuration not stated) the results were L3MBTL1 inh 15.0%, JMJD2A Tudor 79.4µM*, HP1b chromo inh 50.8%, G9a inh inconclusive and BAZ2B block -3.6%.
COc1ccc(CNC(=O)C[C@H]2C[C@H](C(=O)N3CCCCC3)[C@@]3(C)c4[nH]c5cc(CCC(=O)N(C)C)ccc5c4CCN3C2=O)cc1OC was read as L3MBTL1 inh 5.4%, JMJD2A Tudor -1.4% and HP1b chromo inh 28.5%.
For CCN(CC)CC(=O)NN(Cc1ccccc1)c1ccccc1 the results were L3MBTL1 inh 6.3%, JMJD2A Tudor 17.8µM*, HP1b chromo inh inconclusive, G9a inh 28.2µM* and BAZ2B block 79.4µM*.
O=S(=O)(Nc1cccc2ccccc12)c1cccc2ccccc12 was read as JMJD2A Tudor -20.5% and HP1b chromo inh 30.7%.
Screening CCCOc1ccc(NCC(=O)Nc2ccc(C)cc2C)cc1 returned L3MBTL1 inh -16.8%, JMJD2A Tudor inconclusive, HP1b chromo inh -23.7%, G9a inh 8.91µM* and BAZ2B block inconclusive.
Screening O=C(CN1CCCC1)Nc1cc(F)ccc1F returned L3MBTL1 inh 6.0%, JMJD2A Tudor -13.2%, HP1b chromo inh 30.3%, G9a inh 3.2% and BAZ2B block 1.5%.
`O=C(NCc1ccccc1)C12CN(Cc3ccccc3)CC1C(c1cccc([N+](=O)[O-])c1)=NO2` (configuration not stated) gave L3MBTL1 inh -9.0%, JMJD2A Tudor -21.8%, HP1b chromo inh 16.2%, G9a inh 8.91µM* and BAZ2B block inconclusive.
`Oc1ccccc1C1C=C(c2ccc3c(c2)OCO3)NC(c2c(F)cccc2Cl)N1` (configuration not stated) gave JMJD2A Tudor inconclusive and HP1b chromo inh 9.5%.
Screening COc1ccc(C(C)=O)cc1COC(=O)c1cc2ccccc2cc1O returned JMJD2A Tudor -18.7%, HP1b chromo inh -13.0%, G9a inh 44.7µM* and BAZ2B block -2.3%.
`COc1cc(/C=C2\SC(=S)N(CCC(=O)Nc3ccccc3)C2=O)cc(OC)c1OC` gave L3MBTL1 inh -22.2%, JMJD2A Tudor -18.9%[57.1 µM], HP1b chromo inh 31.5%, G9a inh -24.1% and BAZ2B block inconclusive.
For CCNc1nnc(CSc2nc3ccccc3s2)s1 the results were L3MBTL1 inh 3.1%, JMJD2A Tudor -20.6%[57.1 µM], HP1b chromo inh 55.8%, G9a inh 4.47µM* and BAZ2B block -3.9%.
`CCOC(=O)c1[nH]c(C)c(CCC(=O)Nc2ccc(N(CC)CC)cc2C)c1C` gave JMJD2A Tudor -28.2%, HP1b chromo inh 1.0%[57 µM], G9a inh 14.1µM* and BAZ2B block -18.0%.
Screening Cc1ccccc1OCCCN1CCCC1 returned L3MBTL1 inh -18.6%, JMJD2A Tudor 3.55µM*, HP1b chromo inh -37.9%, G9a inh 39.8µM* and BAZ2B block -35.1%.
For COc1ccccc1NC(=O)C1=C(C)Nc2nc(SCc3cc(C)ccc3C)nn2C1c1ccccc1 (configuration not stated) the results were JMJD2A Tudor -6.3%, HP1b chromo inh 16.2%, G9a inh -2.2%[59 µM] and BAZ2B block 4.1%.
